Measured values as given in article PMC9838217, “Structure of SALL4 zinc finger domain reveals link between AT-rich DNA binding and Okihiro syndrome”.
Numbering of substitutions follows the chain as printed.

Tests used:
Assay in all cases: HT-SELEX; high values mean tight binding
Conditions in all cases: protein: recombinant; vector His6-GST; dsDNA, one strand shown
SALL4 ZFC4 WT (HT-SELEX) = target: T1, SALL4 ZFC4 WT (HT-SELEX) (Mus musculus, UniProt Q8BX22 870-940)
T1 sequence: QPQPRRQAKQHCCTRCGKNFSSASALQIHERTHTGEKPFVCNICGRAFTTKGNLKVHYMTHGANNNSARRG
Summary of the method: (§1)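 Binding signal is expressed as fold change in each canonical k-mer's read fraction over the initial random library. To obtain it, 1 µg of purified recombinant mouse SALL4 zinc finger cluster 4 (residues 870–940) was incubated for 10 min at room temperature with library DNA (1.5 µg first cycle, 200 ng later cycles) in 100 µl of 10 mM Tris–HCl pH 7.5, 50 mM NaCl, poly(dI-dC) and DTT. Ni2+ bead-captured complexes went through washing, PCR amplification and reselection for up to 6 cycles, in triplicate, before MiSeq sequencing and scanning for 6-mers.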

[1] = target: T2, SALL4 ZFC4 R900W (HT-SELEX) (Mus musculus, UniProt Q8BX22 870-940, R900W)
T2 sequence: T1 sequence with R31W
Summary of the method: as §1

[2] = target: T3, SALL4 ZFC4 G921D (HT-SELEX) (Mus musculus, UniProt Q8BX22 870-940, G921D)
T3 sequence: T1 sequence with G52D
Summary of the method: as §1

Sequence	binding signal (SALL4 ZFC4 WT (HT-SELEX)) [fold-change vs cycle 0]	binding signal [1] [fold-change vs cycle 0]	binding signal [2] [fold-change vs cycle 0]
ACACAG	0.726 ± 0.03	0.835 ± 0.00993	0.877 ± 0.04
CAAAAA	1.52 ± 0.0617	1.38 ± 0.0576	1.35 ± 0.0641
CACCCA	0.431 ± 0.034	0.488 ± 0.0313	0.59 ± 0.0722
GCATGA	0.7 ± 0.0187	0.753 ± 0.0226	0.824 ± 0.0395
CAGTGA	0.806 ± 0.0191	0.934 ± 0.023	0.957 ± 0.0322
CACTTC	0.777 ± 0.0329	0.925 ± 0.0515	0.946 ± 0.0498
CCACTA	0.774 ± 0.0352	0.855 ± 0.0167	0.895 ± 0.0113
GCCTGA	0.303 ± 0.0278	0.386 ± 0.0159	0.497 ± 0.0446
ATAAAA	3.85 ± 0.323	2.43 ± 0.199	2.07 ± 0.279
TGATCA	1.35 ± 0.0953	1.5 ± 0.0834	1.47 ± 0.128
CAACAA	1.1 ± 0.0197	1.21 ± 0.0488	1.2 ± 0.0481
ATTAGC	1.14 ± 0.0454	1.18 ± 0.016	1.2 ± 0.034
AGAGAT	1.51 ± 0.0705	1.65 ± 0.139	1.53 ± 0.135
CTGTAA	1.29 ± 0.062	1.42 ± 0.0769	1.33 ± 0.121
TATAGA	2.35 ± 0.163	2.02 ± 0.132	1.81 ± 0.192
AGGCAA	0.538 ± 0.0205	0.6566 ± 0.00197	0.754 ± 0.0411
GCTATA	1.13 ± 0.0575	1.11 ± 0.0825	1.15 ± 0.0714
ACCAAC	0.731 ± 0.0183	0.8162 ± 0.00324	0.883 ± 0.0212
CGGTTC	0.342 ± 0.0141	0.423 ± 0.038	0.53 ± 0.0844
CAAGGC	0.301 ± 0.0203	0.371 ± 0.0118	0.492 ± 0.0622
ACGTCC	0.359 ± 0.021	0.454 ± 0.0124	0.562 ± 0.0557
TCCCCA	0.461 ± 0.0365	0.533 ± 0.0451	0.593 ± 0.0323
CGATTC	0.682 ± 0.0336	0.738 ± 0.0472	0.84 ± 0.0386
